In all, about 33,000 sequences were measured (“E-score (-0.5 to 0.5)”: median about -0.016, highest 2% from about 0.32 on). The list comes from a sample in which the highest values are over-represented; it also holds similar and randomly drawn sequences.
molecular target: T1, Stp1 (UniProt B3LFK1); assay: PBM E-score (8-mer binding enrichment) (E-score (-0.5 to 0.5)); higher = stronger / more preferred TF binding; conditions: protein concentration: 200 nM; construct: GST-full length
T1 sequence: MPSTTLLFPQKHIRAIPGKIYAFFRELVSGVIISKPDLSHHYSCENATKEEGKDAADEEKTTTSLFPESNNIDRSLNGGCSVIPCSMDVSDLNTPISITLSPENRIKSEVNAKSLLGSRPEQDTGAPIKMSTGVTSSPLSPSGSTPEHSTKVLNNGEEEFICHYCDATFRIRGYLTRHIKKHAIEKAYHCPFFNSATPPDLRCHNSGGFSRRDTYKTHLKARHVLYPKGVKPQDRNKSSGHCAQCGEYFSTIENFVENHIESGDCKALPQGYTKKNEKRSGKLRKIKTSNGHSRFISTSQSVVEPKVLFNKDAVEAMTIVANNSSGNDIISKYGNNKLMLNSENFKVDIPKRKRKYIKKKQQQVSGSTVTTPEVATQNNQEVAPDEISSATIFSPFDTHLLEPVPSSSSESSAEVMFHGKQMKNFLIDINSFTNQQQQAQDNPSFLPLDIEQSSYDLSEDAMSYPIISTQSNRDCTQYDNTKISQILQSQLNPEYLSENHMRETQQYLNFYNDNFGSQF
Summary of the method: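 For each ungapped eight-base word taken together with its reverse complement, the Universal PBM Analysis Suite assigned an E-score. Binding data came from GST-tagged yeast transcription factors, applied at about 100-200 nM, on universal all-10-mer Agilent arrays made double-stranded by primer extension. Fluorescent anti-GST marked bound protein, and scans were normalised with masliner.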

Sequence	PBM E-score
CCTCCATA	0.0205
CATGCAAA	0.112
ATGACTGA	-0.164
GCTGCCAC	0.0537
CCGTGGCA	0.357
AGGGCATA	0.128
AGCAATTA	0.0484
AAGGCTCG	-0.0294
AACGCCGT	0.482
CCGTATCA	0.327
ACGGCTGC	0.289
GGATGCCC	-0.245
AAAGGACC	0.0732
GCCACGGA	0.163
CGGCAACA	0.368
AGTAGACA	0.0181
AGGCGACT	0.0881
ATGGCGAC	0.0528
CGCGGAAC	0.383
AACCCGCA	-0.00015
CAACACGA	0.0474
CCAGCGAA	-0.209
CGCGCCTC	0.377
ACGGCGGG	0.289
ATGGCAGC	0.00395

Sequence	PBM E-score
AACTGGAT	0.0626
GATGCGGC	0.47
AAAACGGA	0.201
ATCGTTCG	0.0636
CACGGTCC	-0.109
ACTTAGGC	-0.0486
AACAGCGT	0.0405
AAGTCTGT	-0.193
ATCGCCTG	-0.135
ATGCCGTA	0.478
ACGCCGTG	0.485
GACGGGGC	0.143
GGCGCGCA	0.318
AAGGCGAG	-0.158
CCCCGTCA	-0.177
ATCGTACA	0.0995
CAGACCCC	-0.381
GTGTGTTA	0.029
CGAGAAAG	-0.0578
GAGGGGGC	-0.277
GGGCACTA	0.23
GCACTCGA	-0.0637
CATGGCGA	-0.0243
CGTCAGAG	-0.0954
ATTCTCAA	0.152

Sequence	PBM E-score
AGGGTCGC	0.0437
CCCCTAAA	-0.228
CCCGGCGA	-0.0779
GAGCCGAA	0.232
TAGCAGGA	-0.226
TGCACAAA	0.0921
ATTTGGTA	0.144
AGTGCAGG	-0.0709
ATTCGCCA	0.0506
AGATGAGG	-0.192
GCTTGAAC	0.111
TAAGATGA	0.0182
ACACGGCT	0.458
CGCGCCGA	0.362
GCAGCATA	0.0149
TAGCGCTA	-0.0704
CAGCACGA	-0.0106
CCGTGGGA	0.047
ACCCGTGA	-0.0351
TTGAACAA	0.0506
AGGGCTCA	-0.101
AGGGCGAA	-0.0283
CCGTACGA	0.298
CACATCGC	-0.115
AGCGGCTC	0.388

Sequence	PBM E-score
CCAAGACA	-0.137
CTTCATCA	-0.0498
ACCCTGAG	-0.216
GGGCTCTA	-0.0132
CCTCGCAG	-0.0486
ACAGGGCG	0.351
CAAAAGCC	0.121
ACAGCGCC	0.249
ACCAGGCT	-0.326
CATTAAAA	0.245
AAGAAGCC	0.232
CATGATCG	-0.0196
CGAGGCAG	0.12
GTCTAAGA	0.0284
CACCGTCG	-0.114
AACATAGG	0.0786
AAGACGAA	0.0123
CCGTATGC	0.331
CACCGTTA	0.0959
CCTCCTGC	-0.205
AAGCCGTA	0.398
GCCCTATA	0.206
ACGGCGTA	0.448
AGCAACCC	-0.306
CTATCTTA	0.0702

Sequence	PBM E-score
CCCAGTCG	-0.267
CTGTCGCA	0.00593
AGTTGGGG	-0.209
AACGGCAC	0.472
CGCCATCA	-0.144
AAGCCTCA	-0.0215
CCGTACAA	0.35
CGTGCCTC	0.398
ACAAGGGC	-0.0113
CGGCGGTA	0.335
AAGGCGAT	0.329
AGTACTTG	0.142
GACACGGC	0.479
ACACACTG	-0.0947
AACGCCCA	0.122
AAACGGTA	0.166
GCAGTGCC	0.253
ATGCGGTC	0.0837
CACGCCGG	-0.0191
CGCCCCGC	0.221
CTCGCGGA	-0.0275
ACCAAGGT	0.0467
AAACGGAT	0.259
AAGGCATC	0.292
TCGCCGCA	0.448

Sequence	PBM E-score
TACTGTAA	0.021
TCCGTAAA	0.0695
GCCGTGCA	0.478
CGCGGCCA	0.269
ATCAATGG	-0.0372
TACACACA	0.202
CAAAAGGC	0.359
CCGAGGAG	-0.0986
GTTGTGGA	-0.0929
AACCAGTT	0.143
AGATCAGG	-0.173
ACGGCGCA	0.482
GCCTGGTA	-0.227
AGCGCCGG	0.174
CGAGAAGC	-0.112
CATGCGGA	0.156
CCGGCGCC	0.367
CGGGCCAG	-0.159
GGTGGTGA	-0.125
ATCGCTGA	-0.0887
GAGTACGA	0.0292
AATGTCCT	-0.246
GCCGTGTA	0.473
TAGGCGCA	0.155
CCGCACGA	0.27

Sequence	PBM E-score
CGTGTGGA	0.016
CAGAGCTG	-0.147
ACCGTTGA	-0.134
CGGCGGAA	0.328
ACGTGCGG	0.357
CCTCTCCC	-0.253
AAGCGCGG	0.171
AATTTGGG	-0.0818
GCCGTAGA	0.427
CGGCAAAA	0.357
ACCGAGGC	-0.121
ACGCGGAC	0.0606
GGCCGCAA	0.131
ACGAGGAT	-0.102
AATATCGT	0.141
CAGTGCCG	0.453
CGATCAAG	-0.0842
AACACGGA	0.199
AAGTCAGC	0.0691
GACTTGGC	-0.232
AGCGGCCG	0.285
CTGCGCGC	0.269
